# Most compounds without a hit are left out; they make up all but 2.4% or so of the library.
# Pol eta inh – inhibitors of human DNA polymerase eta. Q9Y253. 390,000 tested, 1.2% active. Potency, µM (top dose mostly 114 µM), without a hit: at the top dose activity change, negative = inhibition, usual class: inhibitors. AID 588591. recombinant Pol eta, fluorescent DNA replication assay; further: on the % scale 0 is the no-effect control and ±100 the full control effect
#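 Pol eta at 10 nM preincubated with compounds 15 min at room temperature; reaction started with fluorescent substrate (50 nM final) and read kinetically at 0 and 10 min.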
# FEN1 inh – blocks human flap endonuclease 1; P39748; AID 588795; Recombinant FEN1 flap cleavage, fluorescence, 15 min; 390,000 tested, 0.35% active; Potency, µM (top dose mostly 114 µM), inactives show top-dose activity change, negative = inhibition, actives largely listed as inhibitors; further: on the % scale 0 is the no-effect control and ±100 the full control effect; nearly all actives have a fitted effect of over 65% in size
#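 Enzyme 10 nM, 15 min RT preincubation with compound; start with substrate 50 nM final; reads at 0 and 15 min; qHTS titration, four-parameter Hill fit.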
# Pol iota inh – inhibitors of human DNA polymerase iota; Pol iota fluorescent replication assay, 10 min; Potency, µM (top dose mostly 115 µM), for the others: top-dose activity, negative = inhibition, hits mostly inhibitors; 390,000 tested, 1% active; AID 588590
#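 Pol iota at 10 nM preincubated 15 min with compounds at room temperature; reaction started with fluorescent substrate, 50 nM final. Fluorescence read kinetically at 0 and 10 min; buffer-only wells as negative control.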
# Pol kappa inh – inhibitors of human DNA polymerase kappa; purified Pol kappa, fluorescent DNA synthesis assay, 10 min; Potency, µM (doses to about 107 µM), without a hit: top-dose activity, negative = inhibition, hits mostly inhibitors; 400,000 tested, 0.53% active; Q9UBT6; further: on the % scale 0 is the no-effect control and ±100 the full control effect
#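 10 nM Pol kappa was preincubated with compounds for 15 min at room temperature. Reaction started with 50 nM (final) substrate. Fluorescence read kinetically at 0 and 10 min.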
# POLB inh – blocks human DNA polymerase beta activity; P06746; Potency, µM (doses to about 114 µM), for the others: at the top dose activity change, negative = inhibition, hits mostly inhibitors; Pol beta primer extension/strand displacement, fluorescence kinetic; 340,000 tested, 1.3% active; further: on the % scale 0 is the no-effect control and ±100 the full control effect
#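 Homogeneous kinetic assay of primer extension and strand displacement by 10 nM Pol beta, preincubated 15 min at room temperature with compound before 50 nM substrate (final) was added. Read at 0 and 10 min; four-parameter Hill fit.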
# WRN inhibitor – inhibitors of human WRN helicase; Q14191; Potency, µM (doses to about 114 µM), inactives show top-dose activity change, negative = inhibition, hits mostly inhibitors; WRN helicase unwinding, fluorescent forked duplex, kinetic; 360,000 tested, 0.46% active; AID 651768; further: on the % scale 0 is the no-effect control and ±100 the full control effect; nearly all actives have a fitted effect of over 55% in size
#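 Enzyme (20 nM final) and test compound sit together 15 min at room temperature before substrate addition. Substrate is a single-forked duplex oligonucleotide (100 nM) labelled with fluorophore and quencher, with 2 mM ATP; helicase unwinding raises red fluorescence, read kinetically.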
# * marks the source's active call; other numbers are inactive results; ? = inconclusive; . = no result given; [ ] = remark or other dose. The call rests on the fitted dose curve; in most records, active means well fitted curve in the direction sought with a large enough effect; inconclusive means small, poorly fitted or top-dose-only effect, or another doubt; inactive means no such curve, though single readings can be large; an effect the other way counts as inactive or inconclusive. Potency means the concentration at half of the fitted maximal effect.
SMILES,Pol eta inh,FEN1 inh,Pol iota inh,Pol kappa inh,POLB inh,WRN inhibitor
COCCN(C(=O)COC(=O)/C=C/c1ccc(C)o1)c1c(N)n(Cc2ccccc2)c(=O)[nH]c1=O,-11.1%,10.4%,79.4µM*,-6.8%,-6.4%,-1.2%
C=CC(=O)NCC1OCCc2ccccc21 (configuration not stated),-13.9%,8.5%,56.1%,1.4%,3.4%,-8.0%[57.1 µM]
COCCCCOc1cc2nc(N3CCCN(C)CC3)nc(NC3CCN(C)CC3)c2cc1OC,.,44.7µM*,24.0%,-3.5%,.,.
c1ccc(CNc2ncnc3ccccc23)cc1,-9.8%,4.1%,-7.2%,0.4%,3.4%,4.7%
O=C(NCCc1ccccc1)C(c1ccncc1)N(C(=O)c1csnn1)C1CC1 (configuration not stated),8.1%,-4.5%,8.3%,5.5%,15.9%,6.5%
Nc1[nH]nc2nc3ccccc3cc12,-16.6%,-10.5%,26.7%,-6.4%,6.5%,-4.0%
Nc1ccc2cccc(O)c2c1,22.4µM*,-11.3%,12.6µM*,79.4µM*,.,-27.3%
CN(C)C1C(=O)C(C(N)=O)C(=O)C2(O)C(=O)C3C(=O)c4c(O)ccc(Cl)c4C(O)C3CC12 (configuration not stated),.,.,.,35.5µM*,.,.
O=C(Nc1ccc(S(=O)(=O)N2CCOCC2)cc1)c1ccc(=O)[nH]c1,-2.5%,-5.3%,?,-28.4%,12.6µM*,-9.6%
C/C=C(\C)C(=O)NCCN1C2=NC[C@@H](Cc3ccccc3)N2C[C@H]1Cc1ccc(O)cc1,-14.2%,-2.1%,70.8µM*,-24.5%,-25.4%,-3.1%[11.6 µM]
O=C(c1ccco1)N1CCC2(CC1)CN(c1ccccn1)C2,.,.,.,-3.4%[60.1 µM],.,.
N#C/C(=C\c1ccc(-c2cccc(Cl)c2)o1)C(=O)Nc1cccc(C(F)(F)F)c1,-0.9%,9.5%,89.1µM*,-25.4%,-19.9%,.
Cc1ccccc1NC(=O)Cn1nnc(C(=O)NCCc2ccccc2)c1N,-17.7%,5.7%,-11.1%,-7.5%,14.1µM*,.
O=S(=O)(Nc1nc2ccc(S(=O)(=O)N3CCCC3)cc2s1)c1ccc(F)cc1,89.1µM*,-4.6%,?,-27.9%,-1.8%,-2.1%
CC(C)C[C@@H](CNCC(=O)[C@H](Cc1c[nH]c2ccccc12)NC(=O)c1[nH]cnc1C(=O)N[C@@H](C)CN)NC(=O)c1nc[nH]c1C(=O)N[C@@H](CC(=O)O)C(=O)O,-15.1%,14.1%,?,-13.6%,.,-8.0%
CS/C(N)=C(C#N)/C(C#N)=C(\N)SC,.,.,.,-18.2%[60.1 µM],.,.
O=C(CCN1C(=O)/C(=C/C=C/c2ccccc2)SC1=S)Nc1ccccn1,-25.5%,0.3%,99.7%,-5.3%,0.7%,-8.9%
COc1ccc2[nH]c(C)cc2c1,.,-0.4%,29.0%,14.2%,.,.
CCOC(=O)CSC1=NC(=O)/C(=C/c2ccc(OC)cc2)S1,-1.7%,-9.5%,11.2%,-3.3%,1.1%,50.1µM*
CN1C(=O)c2ccccc2N(C)C1c1ccc2c(c1)OCO2 (configuration not stated),-5.7%,6.5%,2.0%,-18.8%,-14.3%,-6.0%
CC1Cc2ccccc2N1C(=O)COC(=O)c1ccco1 (configuration not stated),-2.2%,.,.,.,.,0.4%
CCN(CC)C(=O)CC(c1ccc(N(C)C)cc1)c1c(OC)cc(OC)c2ccc(=O)oc12 (configuration not stated),0.0%,-22.2%,?,-9.3%,-0.9%,8.1%
Cc1ccc(N=C2NC(=O)/C(=C\c3ccco3)S2)cc1,14.1µM*,-5.0%,31.6µM*,?,?,?
CNC(=O)c1c[nH]n2c(=O)c(Cc3ccccc3F)c(C)nc12,-6.9%,14.9%,-21.9%,-2.5%,?,-3.8%
CC(C)CCNC(=O)c1ccc2nc[nH]c2c1,-12.2%,0.4%,-9.1%,8.0%,8.2%,15.9%
SMILES,Pol eta inh,FEN1 inh,Pol iota inh,Pol kappa inh,POLB inh,WRN inhibitor
Cc1cc[n+](CC#N)cc1,.,-19.9%,44.7%,-29.9%,.,.
O=C1C(Nc2ccc(O)cc2)=C/C(=N/S(=O)(=O)c2cccs2)c2ccccc21,?,?,6.31µM*,-11.1%,0.1%,-16.0%
CNc1ncnc2ccc(-c3ccc4c(c3)OCO4)cc12,.,.,.,-2.7%[60.1 µM],.,.
CC(=O)N1CCc2cc(S(=O)(=O)CCC(=O)N3CCN(c4ccccc4)CC3)ccc21,7.6%,-15.3%,-16.6%,-9.3%,1.26µM*,-9.8%
Cc1cc(=O)[nH]c2c(N=Nc3ccc(O)cc3)c(N)nn12,-17.8%,-31.6%,?,89.1µM*,2.0%,?
Cc1ccc(OCCn2nnc3sc4c(c3c2=O)CCC(C)C4)cc1 (configuration not stated),.,-14.3%,11.3%,4.0%,16.0%,.
O=C(CSc1ccccc1)Nc1ccc(-c2nc3ccccc3[nH]2)cc1,?,-4.9%,?,?,7.08µM*,-31.6%
O=C(O)c1cccc(N2C(=O)c3cccc4cccc(c34)C2=O)c1,8.8%,-4.2%,66.4%,-6.1%,5.2%,-22.0%
CCNc1ncc2nc(C)c(=O)n(C3CC3)c2n1,.,.,.,0.3%[60.1 µM],.,.
Cc1cc(/C=N/NC(=O)c2cccc(N(C)C)c2)c(C)n1-c1cc(C(=O)O)cc(C(=O)O)c1,20µM*,?,10µM*,31.6µM*,17.8µM*,?
O=[N+]([O-])c1cccc2c[nH]nc12,.,.,.,12.6µM*,.,.
Cc1ccc2nc(/C(C#N)=C\c3ccc(N4CCOCC4)o3)[nH]c2c1,?,?,?,-20.1%,35.5µM*,44.7µM*
COc1ccc(Cl)cc1NC(=O)c1ccc2c(c1)CCCN2S(C)(=O)=O,-1.3%,-16.9%,-12.6%,-0.1%,26.4%,.
CCc1ccc(S(=O)(=O)/N=C2\C=C(Nc3ccc(O)cc3)C(=O)c3ccccc32)cc1,?,-15.3%,12.6µM*,-22.6%,?,-11.9%[11.6 µM]
COc1ccc(-n2ncc(C(=O)N3CCN(Cc4ccccc4)CC3)c2C2CCN(C(=O)OC(C)(C)C)CC2)cc1,-17.2%,-2.4%,33.0%,5.2%,10.6%,.
